Several values for one entry are separate records, joined by “and”; a condition that tells them apart may be missing. Equal values may be shown once. About 83,000 compounds went through this panel and 20% of them were active in at least one assay; those are over-represented in the sample as a whole.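 The endpoint reported here, percent growth, reads 100 for growth as untreated, 0 for no net growth and -100 for all cells dead.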 Activity calls are given as the source filed them. Rule for the calls: active = growth percent below 10; inactive = the rest.
How the values were obtained:
Test in all cases: NCI-60 one-dose screen, 48 h (100 = growth as untreated, 0 = no growth, -100 = all killed)
Conditions in all cases: 10 µM unless noted
[1] = tested on: NCI-H23 lung
[2] = tested on: NCI-H226 lung
[3] = tested on: NCI-H322M lung
[4] = tested on: HOP-62 NSCLC
[5] = tested on: NCI-H460 lung
[6] = tested on: HOP-92 NSCLC
[7] = tested on: NCI-H522 lung
[8] = tested on: A549/ATCC NSCLC
[9] = tested on: 786-0 renal
[10] = tested on: COLO 205 colon

Measured: growth

N=C1/C(=C2\NC3C=CC=CC3S2)C(c2ccc(Cl)cc2)C2C(=O)N(c3ccccc3)C(=S)N12 (stereo not given)
inactive: [1] 97.4% | [2] 91.6% | [3] 101% | [4] 105% | [5] 107% | [6] 102% | [7] 101% | [8] 100% | [9] 101% | [10] 113%

O=c1ccc2nc(-c3ccccn3)nn(-c3ccccc3)c-2c1
active: [7] -45% | [10] -59.4%
inactive: [1] 89.5% | [2] 90.1% | [3] 102% | [4] 93.4% | [5] 109% | [6] 36.8% | [8] 101% | [9] 53.6%

CC(=O)c1nn(-c2ccccc2)/c(=N/N=Cc2cn(-c3ccccc3)nc2-c2cc3ccccc3oc2=O)s1
inactive: [1] 109% | [2] 105% | [3] 93.2% | [4] 101% | [5] 117% | [6] 94.7% | [7] 95.6% | [8] 102% | [9] 105% | [10] 117%

Clc1ccc(Nc2nc(Nc3ccc(Cl)cc3)nc(Nc3ccc(-c4cc(-c5cccc(Cl)c5)on4)cc3)n2)cc1
inactive: [1] 88.1% | [2] 99.9% | [3] 85.2% | [4] 115% | [5] 96.1% | [6] 60.4% | [7] 88.5% | [8] 91.3% | [9] 94.6% | [10] 90.9%

FC(F)(F)Sc1ccc(/C=C/c2cc(/C=C/c3ccc(SC(F)(F)F)cc3)n(-c3ccccc3)n2)cc1
inactive: [1] 103% | [2] 89.5% | [3] 93.7% | [4] 90.8% | [5] 99.8% | [6] 87.3% | [7] 89.4% | [8] 89.5% | [9] 91.8% | [10] 92.8%

O=C(CCCCCCCCC(=O)N/N=C\c1ccccc1O)N/N=C\c1ccccc1O
active: [2] -5.86% | [4] 0.588% | [5] -11.3% | [9] 3.41%
inactive: [1] 39.9% | [3] 19.5% | [6] 41.9% | [7] 34.3% | [8] 17.1% | [10] 43.1%

CCOC(=O)n1cc(-c2nonc2-c2cn(C)c3ccc(OC)cc23)c2cc(F)ccc21
inactive: [1] 76.1% | [2] 78.3% | [3] 67.4% | [4] 72.6% | [5] 80.6% | [6] 71.4% | [7] 74.4% | [8] 56.5% | [9] 93.9% | [10] 90.9%

Clc1cccc(Nc2ncnc3ccc(-c4cncc(-n5cnnn5)c4)cc23)c1
inactive: [1] 80% | [2] 73% | [3] 15.2% | [4] 83% | [5] 81.6% | [6] 21.7% | [7] 49.2% | [8] 55.7% | [9] 42.9% | [10] 87.9%

CC1(Cc2ccccc2)CC2=C(C(=O)O1)C(c1ccccc1)NC(=O)N2 (stereo not given)
inactive: [1] 100% | [2] 101% | [3] 98.6% | [4] 97.4% | [5] 110% | [6] 77% | [7] 95.4% | [8] 112% | [9] 100% | [10] 106%

COc1ccc(/C=C2/C(=O)N=C3N2NC(c2ccccc2)=CN3c2ccccc2)cc1
inactive: [1] 86.4% | [2] 93.2% | [3] 103% | [4] 105% | [5] 106% | [6] 102% | [7] 101% | [8] 104% | [9] 98.6% | [10] 121%

CCOC(=O)C1=C(C)NC(=O)NC1c1c(Cl)n(-c2ccccc2)c2ccccc12 (stereo not given)
inactive: [1] 74.7% | [2] 86.5% | [3] 80.5% | [4] 86.7% | [5] 96.1% | [6] 59.5% | [7] 66% | [8] 88.2% | [9] 83.1% | [10] 107%

COc1cc2c(cc1OCCCOC1=C=C=C(c3ccc4c(c3)c3cc(-c5ccc(OCCCOc6cc7c(cc6OC)C(=O)N6CCC[C@H]6C=N7)cc5)ccc3n4S(=O)(=O)c3ccc(C)cc3)C=C1)N=C[C@@H]1CCCN1C2=O
active: [7] -8.9%
115% (inactive) and 1.63% (active): [9]
inactive: [1] 36.7% | [2] 22.8% | [3] 216% | [4] 116% and 54.5% | [5] 15.5% | [6] 69.3% | [8] 56.4% | [10] 49%

CCN(CC)/C([O-])=c1\cccc\c1=C1\N=C(c2ccccc2)N=C1[n+]1ccc(-c2ccccc2)cc1
inactive: [1] 103% | [2] 94.4% | [3] 100% | [4] 97.1% | [5] 103% | [6] 86.7% | [7] 21% | [8] 97.9% | [9] 94.2% | [10] 108%

O=C1/C(=C/c2ccc(-c3cccc(C(F)(F)F)c3)o2)SC(=S)N1CCc1ccc(O)cc1
active: [7] 4% | [10] -3.13%
inactive: [1] 85% | [2] 101% | [3] 90.3% | [4] 88.9% | [5] 72.4% | [6] 63.5% | [8] 75% | [9] 17.9%

CCCO/N=C/c1ccccn1
inactive: [1] 105% and 96.6% | [2] 99.2% and 100% | [3] 112% | [4] 104% and 88.2% | [5] 105% and 109% | [6] 105% | [7] 94.8% and 87.3% | [8] 97.5% and 104% | [9] 107% and 101% | [10] 112% and 108%

COc1ccc(/C=C/C(=O)c2cc3c(N)c(C(=O)Nc4ccccc4Cl)sc3nc2C)cc1
inactive: [1] 52.3% | [2] 27.4% | [3] 62.3% | [4] 45.3% | [5] 32.6% | [7] 15.4% | [8] 33.8% | [10] 69.8%
active: [6] 9.45% | [9] -20.4%

COc1ccc(Nc2nn3c(SCC(=O)c4ccc(C)cc4)nnc3s2)cc1
inactive: [1] 91.1% | [2] 84.8% | [3] 86.2% | [4] 90.8% | [5] 97.9% | [6] 83.4% | [7] 80.6% | [8] 96.6% | [9] 93.5% | [10] 91.8%

CCCCCCCC/C=C\CCCCCCCCOc1ccccc1CC(=O)NCC[N+]1(C)CCOCC1
inactive: [1] 69.5% | [2] 62.3% | [3] 93.7% | [4] 50.6% | [5] 39.4% | [6] 67.2% | [7] 51% | [8] 74.4% | [9] 55.6% | [10] 17.3%

COc1ccc(-c2ccc(-c3ccc(C(=N)N)cn3)s2)cc1Cl
active: [1] -57.5% | [3] -97.1% | [4] -50.5% | [5] -93% | [6] -76.8% | [7] -44.2% | [8] -58.2% | [9] -61.3% | [10] -51.7%
inactive: [2] 88.1%

COc1ccc(Oc2nc(Nc3ccc(N4CCOCC4)cc3)ncc2NC(=O)c2cc(OC)cc(OC)c2)cc1
inactive: [1] 101% | [2] 71.2% | [3] 96.7% | [4] 97% | [5] 95.5% | [6] 70.7% | [7] 58.2% | [8] 82.4% | [9] 66.5% | [10] 64.5%

COc1cc(Cl)cc(-c2nn(C(=O)NS(=O)(=O)c3ccc(Cl)cc3)cc2-c2ccncc2)c1
inactive: [1] 89.1% | [2] 70.7% | [3] 96.5% | [4] 59.4% | [5] 111% | [6] 26.6% | [7] 74.3% | [8] 65.1% | [9] 67.9% | [10] 72.1%

C=CCOc1ccc(/C=C2\SC(=S)N(CCc3ccc(O)cc3)C2=O)cc1
inactive: [1] 104% | [2] 91.6% | [3] 95.2% | [4] 106% | [5] 97.4% | [7] 11% | [8] 88.8% | [9] 100% | [10] 114%
active: [6] -2.76%

CONC1=Nc2cc(NC(N)=NCc3ccccc3)c(N(C)C3CCCCC3)cc2OC1
inactive: [1] 68.3% | [2] 67.3% | [3] 87% | [4] 82.3% | [5] 59.7% | [6] 35.4% | [7] 59.3% | [8] 78.7% | [9] 71.2%
active: [10] -36.1%

CCOc1ccccc1NC(=O)c1cc2ccccc2cc1O
inactive: [1] 16.4% | [2] 71.8% | [3] 84.1% | [4] 98.4% | [5] 26.9% | [7] 12.9% | [8] 36.8% | [9] 70.7% | [10] 111%
active: [6] 5.82%

N=C(N)SCc1c2ccccc2c(CSC(=N)N)c2ccccc12
inactive: [1] 54.4% | [2] 71.2% | [3] 103% | [4] 55.5% | [5] 34.4% | [6] 32.2% | [7] 31.2% | [8] 65.9% | [9] 47.7% | [10] 66.1%

— PubChem BioAssay (NCI)
